Experimental data from PubChem BioAssay (Tox21).
Results filed as inconclusive are left out. Active and inactive are the calls of the source. Unless noted, calls follow the shape of the dose curve; as a rule, active = well fitted curve in the direction sought with a large enough effect in the repeat runs; inconclusive = weak or mixed curves; inactive = no such curve, though single readings can be large; an effect the other way counts as inactive or inconclusive.

Key:
[1] = qHTS assay to identify small molecule agonists of the RXR signaling pathway - cell viability counter screen (AID 1159529); also: nearly all actives have a fitted effect of over 50% in size; also: potency is read from the fitted curve at half-maximal effect
Procedure, shortened: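 Luminescence from CellTiter-Glo (30 min, RT) measured viability in the same wells as the beta-lactamase reporter readout. Cells: GeneBLAzer RXR-alpha HEK 293T, 2% charcoal-stripped FBS. Compound exposure 16 hr, 37 C.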

[2] = target: Luciferin 4-monooxygenase (Photinus pyralis) (UniProt P08659); experiment: qHTS assay to identify small molecule inhibitors of firefly luciferase (AID 1224835); also: series mostly up to about 120 µM; nearly all actives have a fitted effect of over 25% in size
Procedure, shortened: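 Biochemical qHTS: compounds run as interplate titrations against purified firefly enzyme, with D-luciferin and ATP each at its KM concentration. Light output recorded by CCD imaging.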

[3] = qHTS assay to identify small molecule antagonists of the constitutive androstane receptor (CAR) signaling pathway - cell viability counter screen (AID 1224837); also: nearly all actives have a fitted effect of over 45% in size; also: potency is read from the fitted curve at half-maximal effect
Procedure, shortened: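 Cells are seeded, rested 4 hr at 37 C/5% CO2, dosed with compound (15-point series) and 50 nM CITCO, incubated a further 23 hr, and then CellTiter-Fluor reagent is added before fluorescence is read. The line is HepG2 with stable hCAR and CYP2B6-2.2kb.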

[4] = qHTS assay to identify small molecule agonists of the estrogen related receptor signaling pathway with the pleiotropic PPARgamma coactivator (PGC) from Tox21 10K library (AID 1224842); also: nearly all actives have a fitted effect of over 15% in size
Procedure, shortened: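 PGC/ERR reporter cell line, 2,000 cells per well, incubated 6 h at 37 C before 23 nL compound in DMSO was added. After 18 h at 37 C, One-Glo luminescence read following 30 min at room temperature.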

[5] = target: Thyrotropin receptor (Homo sapiens) (UniProt P16473); experiment: qHTS assay to identify small molecule agonists of the thyroid stimulating hormone receptor (TSHR) signaling pathway (AID 1224843; calls by dose curve; also: nearly all actives have a fitted effect of over 45% in size)
Procedure, shortened: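 Agonist-mode screen: TSHR HEK293 cells received test chemicals for half an hour at room temperature, then HTRF cAMP detection reagents for one hour prior to fluorescence measurement. Each chemical ran as a 15-concentration series, triplicated.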

[6] = qHTS assay to identify small molecule antagonists of the retinoid acid receptor (RAR) signaling pathway - cell viability counter screen (AID 1159551); also: nearly all actives have a fitted effect of over 35% in size
Procedure, shortened: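 ATP-based viability, C3RL4 cells, 6 h at 37 C with 1 uM final retinol co-added after compound; luminescence read 30 min post CellTiter-Glo, RT.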

[7] = qHTS assay to identify small molecule antagonists of the retinoic acid receptor (RAR) signaling pathway (AID 1159552; also: nearly all actives have a fitted effect of over 50% in size; also: potency is read from the fitted curve at half-maximal effect)
Procedure, shortened: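 Luminescence from a RARE luciferase reporter in C3RL4 cells served as read-out. Cells received compounds together with 1 uM final retinol and incubated 6 hr at 37 C before detection reagent was added for 30 min at room temperature.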

[8] = qHTS assay to identify small molecule agonists of the retinoic acid receptor (RAR) signaling pathway (AID 1159553)
Procedure, shortened: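 Quantitative high-throughput format: the Tox21 10K library was tested on C3RL4 RARE-luciferase cells for 6 hr at 37 C and 5% CO2, with luminescence measured after a 30 min room-temperature reagent step.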

[9] = qHTS assay to identify small molecule agonists of the constitutive androstane receptor (CAR) signaling pathway - cell viability counter screen (AID 1224836); also: nearly all actives have a fitted effect of over 45% in size; also: potency is read from the fitted curve at half-maximal effect
Procedure, shortened: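 Viability read-out: CellTiter-Fluor fluorescence after 23 h compound exposure at 37 C/5% CO2 in double-stable HepG2-CYP2B6-hCAR cells, with PK11195 present at 0.75 uM final; compounds tested in 15-point titration.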

[10] = qHTS assay to identify small molecule antagonists of the estrogen related receptor (ERR) signaling pathway (AID 1224819; also: potency is read from the fitted curve at half-maximal effect; nearly all actives have a fitted effect of over 50% in size)
Procedure, shortened: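 ERR reporter cell line (NTP) plated at 2,000 cells/well, settled 6 h at 37C/5% CO2, then exposed to LOPAC compounds for 18 h at 37C. One-Glo luciferase luminescence read after 30 min at room temperature.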

[11] = qHTS assay to identify small molecule agonists of the estrogen related receptor (ERR) signaling pathway (AID 1224820)
Procedure, shortened: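 After 6 h plating (2,000 cells/well) and 18 h compound treatment at 37 C, ERR cells were lysed with One-Glo and luminescence read after 30 min at room temperature.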

[12] = qHTS assay to identify small molecule agonists of the estrogen related receptor signaling pathway with the pleiotropic PPARgamma coactivator (PGC) (AID 1224823)
Procedure, shortened: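 Luminescence from One-Glo reagent (30 min, room temperature) was read after 18 h compound treatment at 37 C of PGC/ERR cells plated 6 h beforehand; compounds delivered in DMSO by pin tool.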

[13] = target: Nuclear receptor subfamily 1 group I member 3 (Homo sapiens) (UniProt Q14994); experiment: qHTS assay to identify small molecule agonists of the constitutive androstane receptor (CAR) signaling pathway (AID 1224839);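 also: HepG2 cells stably carrying human CAR and a CYP2B6 luciferase reporter; series mostly up to about 92 µM; nearly all actives have a fitted effect of over 15% in size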
Procedure, shortened: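 Luminescence read-out (ONE-Glo, 30 min, room temperature) from double-stable HepG2-CYP2B6-hCAR cells exposed 24 h to 15-point compound series in presence of 0.75 uM PK11195 final.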

[14] = qHTS assay to identify small molecule antagonists of the estrogen related receptor signaling pathway with the pleiotropic PPARgamma coactivator (PGC) from Tox21 10K library (AID 1224841; call rule not given here; also: potency is read from the fitted curve at half-maximal effect; actives are mostly falling curves and most rising ones were filed inactive; nearly all actives have a fitted effect of over 50% in size)
Procedure, shortened: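 Cells stably carrying the PGC/ERR reporter, seeded at 2,000 per well, received pin-transferred compounds 6 h post-plating. Exposure lasted 18 h at 37 C. Signal: One-Glo luminescence.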

[15] = qHTS assay to identify small molecule antagonists of the estrogen related receptor (ERR) signaling pathway from Tox21 library - cell viability counter screen (AID 1224834); also: nearly all actives have a fitted effect of over 30% in size; also: potency is read from the fitted curve at half-maximal effect
Procedure, shortened: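 Compounds in DMSO were pinned onto ERR cells that had been incubated for 6 h, and the plates were held at 37 C for 17.5 h. CellTiter-Fluor reagent was then added and fluorescence was measured after 30 min.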

[16] = qHTS assay to identify small molecule antagonists of the estrogen related receptor signaling pathway with the pleiotropic PPARgamma coactivator (PGC) from Tox21 10K library - cell viability counter screen (AID 1224840; active = well fitted cell-killing curve with a large enough effect in the repeat runs, not every such curve was filed as active; also: nearly all actives have a fitted effect of over 40% in size; also: potency is read from the fitted curve at half-maximal effect)
Procedure, shortened: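 Cell viability is measured by CellTiter-Fluor fluorescence in PGC/ERR cells that receive compounds after a 6-hour attachment period and are then incubated 17.5 hours at 37 C.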

[17] = target: Nuclear receptor subfamily 1 group I member 3 (Homo sapiens) (UniProt Q14994); experiment: qHTS assay to identify small molecule antagonists of the constitutive androstane receptor (CAR) signaling pathway (AID 1224838);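 also: HepG2 cells stably expressing hCAR with CYP2B6 luciferase reporter stimulated by CITCO; nearly all actives have a fitted effect of over 40% in size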; also: potency is read from the fitted curve at half-maximal effect
Procedure, shortened: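 Luminescence from a CYP2B6-2.2kb promoter reporter in hCAR-expressing HepG2 cells reflects CAR signaling. Cells received compounds at 15 concentrations and 50 nM CITCO (final), then incubated 24 h at 37 C/5% CO2.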

Measured: Potency

Chain of Nuclear receptor subfamily 1 group I member 3 (Homo sapiens) (Q14994 whole entry, looked up): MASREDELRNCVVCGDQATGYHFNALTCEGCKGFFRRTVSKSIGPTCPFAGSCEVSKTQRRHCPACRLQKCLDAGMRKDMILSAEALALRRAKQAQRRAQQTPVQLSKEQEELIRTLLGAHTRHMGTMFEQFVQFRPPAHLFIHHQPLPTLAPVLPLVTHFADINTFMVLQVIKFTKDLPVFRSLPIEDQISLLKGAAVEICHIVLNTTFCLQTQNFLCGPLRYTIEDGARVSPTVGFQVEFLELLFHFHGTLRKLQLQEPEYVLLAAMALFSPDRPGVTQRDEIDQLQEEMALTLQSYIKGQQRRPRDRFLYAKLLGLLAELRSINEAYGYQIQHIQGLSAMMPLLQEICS
Chain of Thyrotropin receptor (Homo sapiens) (P16473 whole entry, looked up): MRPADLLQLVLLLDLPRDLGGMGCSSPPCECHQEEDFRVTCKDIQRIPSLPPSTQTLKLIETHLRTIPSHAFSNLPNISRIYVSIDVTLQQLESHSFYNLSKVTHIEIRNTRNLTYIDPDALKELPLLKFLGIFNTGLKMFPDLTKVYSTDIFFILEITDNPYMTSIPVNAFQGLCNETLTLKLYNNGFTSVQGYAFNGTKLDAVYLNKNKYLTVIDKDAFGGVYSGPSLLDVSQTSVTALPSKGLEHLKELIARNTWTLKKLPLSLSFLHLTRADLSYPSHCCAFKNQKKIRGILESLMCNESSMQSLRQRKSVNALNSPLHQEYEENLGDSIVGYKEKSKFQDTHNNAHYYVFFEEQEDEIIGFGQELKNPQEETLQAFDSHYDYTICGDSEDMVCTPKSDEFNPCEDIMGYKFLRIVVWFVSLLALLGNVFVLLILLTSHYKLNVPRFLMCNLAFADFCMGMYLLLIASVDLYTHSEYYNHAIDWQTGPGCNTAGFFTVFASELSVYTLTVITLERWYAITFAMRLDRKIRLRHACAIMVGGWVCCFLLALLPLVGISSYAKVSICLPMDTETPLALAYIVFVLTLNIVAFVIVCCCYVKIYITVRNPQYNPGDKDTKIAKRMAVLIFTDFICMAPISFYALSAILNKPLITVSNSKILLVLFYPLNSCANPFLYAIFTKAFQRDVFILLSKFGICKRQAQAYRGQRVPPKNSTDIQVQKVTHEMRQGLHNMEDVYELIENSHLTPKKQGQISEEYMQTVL
Chain of Luciferin 4-monooxygenase (Photinus pyralis) (P08659 whole entry, looked up): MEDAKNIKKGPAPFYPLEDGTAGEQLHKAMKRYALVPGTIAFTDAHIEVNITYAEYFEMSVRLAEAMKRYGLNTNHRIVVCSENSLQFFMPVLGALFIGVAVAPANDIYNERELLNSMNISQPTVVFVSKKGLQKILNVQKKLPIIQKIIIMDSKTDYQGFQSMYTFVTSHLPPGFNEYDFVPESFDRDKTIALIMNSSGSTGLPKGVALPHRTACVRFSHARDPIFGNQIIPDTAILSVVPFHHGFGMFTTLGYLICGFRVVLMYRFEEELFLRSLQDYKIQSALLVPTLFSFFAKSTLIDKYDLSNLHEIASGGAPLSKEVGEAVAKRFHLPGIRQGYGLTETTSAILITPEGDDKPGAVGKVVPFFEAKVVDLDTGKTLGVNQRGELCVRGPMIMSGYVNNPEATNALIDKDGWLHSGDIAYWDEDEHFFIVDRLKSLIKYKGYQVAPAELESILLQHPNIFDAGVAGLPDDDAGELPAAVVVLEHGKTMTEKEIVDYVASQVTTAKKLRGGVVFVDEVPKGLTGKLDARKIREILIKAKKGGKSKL

CC(C)c1ccc2c(c1)CC[C@H]1[C@](C)(CN)CCC[C@]21C
inactive: [2] | [4] | [5]
active: [1] 21.9 µM | [3] 68.6 µM

OCCCCCCCCCCCCBr
inactive: [6] | [7] | [8] | [2] | [9] | [3] | [5]

CC[C@@]1(O)C(=O)OCc2c1cc1n(c2=O)Cc2cc3c(CN(C)C)c(O)ccc3nc2-1
active: [7] 3.76 µM | [10] 0.75 µM | [14] 16.8 µM
inactive: [6] | [8] | [11] | [12] | [2] | [13] | [4] | [5]

COc1cc(-c2nc(NC(=O)c3cc4cc(C)cc(C)c4n3CC(=O)O)sc2CCC2CCCCC2)c(OC)cc1Cl
active: [1] 20.1 µM | [15] 49.9 µM | [16] 39.7 µM
inactive: [2] | [13] | [4] | [5]

C=C(C)C(=O)OCC(O)COc1ccc(C(C)(C)c2ccc(OCC(O)COC(=O)C(=C)C)cc2)cc1 (stereo unspecified)
active: [15] 48.6 µM | [3] 61.1 µM | [16] 30.6 µM | [14] 43.3 µM
inactive: [6] | [7] | [2] | [13] | [4] | [5]

N=C1N=C(N)c2ccccc21
active: [15] 43.3 µM | [9] 48.6 µM | [3] 54.5 µM | [17] 17.2 µM
inactive: [1] | [2] | [13]

Fc1ccc(C(c2ccc(F)cc2)N2CCN(C/C=C/c3ccccc3)CC2)cc1
inactive: [6] | [7] | [11] | [12] | [2] | [9] | [3] | [17] | [13] | [4] | [5]
active: [10] 19.6 µM | [15] 26.6 µM

CCC(Cl)C(Cl)C(Cl)CC(Cl)C(Cl)C(C)Cl (stereo unspecified)
inactive: [6] | [7] | [8] | [15] | [2] | [9] | [3] | [16]

Oc1cccc(-c2c3nc(c(-c4cccc(O)c4)c4ccc([nH]4)c(-c4cccc(O)c4)c4nc(c(-c5cccc(O)c5)c5ccc2[nH]5)CC4)C=C3)c1
active: [1] 23.9 µM | [15] 10.6 µM | [9] 5.96 µM | [3] 5.31 µM
inactive: [17] | [13]

CC/C(=C(\c1ccc(O)cc1)c1ccc(OCCN(C)C)cc1)c1ccccc1
inactive: [2] | [13] | [4]
active: [1] 21.9 µM | [15] 68.7 µM | [9] 68.7 µM | [3] 68.7 µM | [16] 48.7 µM

ON=C1CCCC1
active: [15] 25.2 µM | [14] 63.3 µM
inactive: [6] | [7] | [8] | [2] | [17] | [4] | [5]
